“And” between values parts separate entries of the source, which are not always exact repeats. Identical values can stand only once. Out of some 350,000 compounds screened, about 5,500 (1.6%) were called active. The sample holds actives, similar compounds and a random draw of the others, so the mix is not that of the screen.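 The calls were made as follows: active = significant combined selectivity score with lowered wild-type GFP, culture density cut under 30%, mutant RFP and density less affected; inactive = any of these conditions unmet.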

The nature of the test: GFP drop in mixed WT/humanized-ribosome E. coli culture – GFP/RFP fluorescence, OD600, single point, bacterial rRNA inhibitor project, primary screen (AID 720706). As to conditions: E. coli WT GFP vs humanized-ribosome RFP mutants, 24 h; GFP signal change (wild-type ribosome): stronger effect = lower value, DMSO median 0, no signal -100; OD600 change: measured here: OD600 growth, DMSO median 0, no signal -100; RFP signal change: measured here: RFP humanized mutant strains, DMSO median 0, no signal -100, concentration not given here.
Consider `COc1ccc([C@@H]2C/C=C\C[C@@H](c3ccc4c(c3)OCO4)NC(=O)CCC(=O)N2)c(OC)c1`, for which the GFP signal change (wild-type ribosome) is -4.75% (inactive), the OD600 change amounted to -1.11% and the RFP signal change is 0.958%.

Consider `C/C=C/c1cnc2c(c1)C(=O)N([C@H](C)CO)C[C@H](C)[C@H](CN(C)C(=O)c1cccc(F)c1)O2`, for which the GFP signal change (wild-type ribosome) is 2.26% (inactive), the OD600 change was 2.83% and the RFP signal change amounted to -3.73%.

As for `CC(C)NC(=O)Nc1ccc2c(c1)CC(=O)N([C@@H](C)CO)C[C@@H](C)[C@H](CN(C)Cc1ccc(C(F)(F)F)cc1)O2`, the GFP signal change (wild-type ribosome) was 2.02% (inactive), the OD600 change stood at -34.5% and the RFP signal change is -0.097%.

Take `O=C(COC(=O)Cc1ccc(Cl)cc1Cl)NCc1ccco1`: the GFP signal change (wild-type ribosome) is -17.4% (inactive), the OD600 change was -6.25% and the RFP signal change is 0.815%.

Turning to `CN1CCN(C(=O)C[C@H]2CC[C@@H]3[C@H](COC[C@@H](O)CN3CC3CCCC3)O2)CC1`, the GFP signal change (wild-type ribosome) was -1.31% (inactive), the OD600 change is 7.95% and the RFP signal change is -2.61%.

On to `COc1cccc(CN(C)CC(=O)NCc2ccccc2Cl)c1OC`, for which the GFP signal change (wild-type ribosome) was -25.4% (active), the OD600 change was -20.5% and the RFP signal change amounted to 1.05%.

As to `N#C[C@H]1[C@H](c2ccccc2-c2ccc(F)cc2)[C@H](CO)N1C(=O)Cc1ccncc1`, the GFP signal change (wild-type ribosome) was -3.78% (inactive), the OD600 change came out at 7.17% and the RFP signal change is -0.986%.

As for `O=C(Nc1ccccc1F)N[C@@H]1C=C[C@H](CC(=O)N2CCCCC2)O[C@@H]1CO`, the GFP signal change (wild-type ribosome) is 3.61% (inactive), the OD600 change is 6.08% and the RFP signal change is -0.341%.

As to `O=C(NCCS(=O)(=O)N1CCN(c2ccccc2F)CC1)c1ccc(Br)o1`, the GFP signal change (wild-type ribosome) is -32% (active), the OD600 change was -25.8% and the RFP signal change came to -5.03%.

With `O=C(NN=Cc1ccccc1O)NN=Cc1ccccc1O`, the GFP signal change (wild-type ribosome) is -15.2% (inactive), the OD600 change is -34.3% and the RFP signal change is -9.61%.

`CN1C(=O)c2cc(NC(=O)C3CCC3)ccc2OC[C@@H]2O[C@@H](CC(=O)NCCc3ccncc3)CC[C@H]21`: the GFP signal change (wild-type ribosome) is 5.03% (inactive), the OD600 change was 10.1% and the RFP signal change is -1.17%.

For `Cc1cccc(OCC(=O)NC(=S)Nc2ccccc2N2CCOCC2)c1`, the GFP signal change (wild-type ribosome) was -22.8% (active), the OD600 change was -9.72% and the RFP signal change came to 1.75%.

Turning to `COc1cccc(CC(=O)N2CCN(C(=O)C(=O)c3cccc(C(F)(F)F)c3)CC2)c1`, the GFP signal change (wild-type ribosome) was -2.93% (inactive), the OD600 change stood at -8.1% and the RFP signal change is 7.12%.

As for `O=C(c1cccs1)N1CCC(c2nc3ccccc3s2)CC1`, the GFP signal change (wild-type ribosome) is -27.6% (inactive), the OD600 change is -25.9% and the RFP signal change turned out to be 9.84%.

On to `COCC(=O)N[C@H]1C=C[C@H](CC(=O)N2CCCCC2)O[C@H]1CO`, for which the GFP signal change (wild-type ribosome) was 0.044% (inactive), the OD600 change worked out at 2.08% and the RFP signal change is 0.319%.

As for `CC(C)(C)[S@](=O)N1Cc2cc(C(=O)N[C@@H]3CCN(Cc4ccccc4)C3)nc(-c3cccc(-c4ccncc4)c3)c2[C@@H]1CCO`, the GFP signal change (wild-type ribosome) is 1.13% (inactive), the OD600 change was determined as 9.43% and the RFP signal change was -4.39%.

For the molecule `COc1cccc(S(=O)(=O)N2[C@@H]3CNC[C@H]2C3c2ccc(-c3ccccc3OC)cc2)c1` (stereo partly drawn), the GFP signal change (wild-type ribosome) is -57.9% (inactive) and 6.81% (inactive); the OD600 change was -76.9% and 4.62%; the RFP signal change was -12.3% and 0.158%.

Regarding `COc1ccc(S(=O)(=O)Nc2ccc3c(c2)CC(=O)N([C@@H](C)CO)C[C@@H](C)[C@@H](CN(C)Cc2ccc(C(=O)Nc4ccccc4N)cc2)O3)cc1`, the GFP signal change (wild-type ribosome) is -5.01% (inactive), the OD600 change came to -12% and the RFP signal change stood at 2.02%.

Consider `O=C([C@H]1[C@H](CO)[C@H]2Cn3c(ccc(-c4ccccc4)c3=O)[C@@H]1N2Cc1cccnc1)N1CCOCC1`, for which the GFP signal change (wild-type ribosome) was 5.29% (inactive), the OD600 change is 5.22% and the RFP signal change stood at 0.504%.

Turning to `CC=Cc1ccc2n(c1=O)C[C@@H]1[C@@H](CO)[C@H](C(=O)N(C)C)N(CC3CCOCC3)[C@H]21` (mixture of isomers), the GFP signal change (wild-type ribosome) is 2.33% (inactive), the OD600 change was -5.67% and the RFP signal change is 0.865%.

For `O=C(COC(=O)CCCSc1nc2ccccc2[nH]1)Nc1ccc(Oc2ccccc2)cc1`, the GFP signal change (wild-type ribosome) is -34.8% (inactive), the OD600 change was -55% and the RFP signal change came out at 0.945%.

`C[C@@H]1CN([C@@H](C)CO)C(=O)c2cc(NC(=O)CCCN(C)C)ccc2O[C@@H](C)CCCCO[C@H]1CN(C)C(=O)Nc1cccc2ccccc12`: the GFP signal change (wild-type ribosome) was -3.48% (inactive), the OD600 change was -7.41% and the RFP signal change amounted to 4.52%.

`CC(C)c1ccc(NC(=O)C2CCCN(S(=O)(=O)c3cccnc3)C2)cc1` (stereo not drawn): the GFP signal change (wild-type ribosome) was -15.6% (inactive), the OD600 change turned out to be -14.1% and the RFP signal change is -1.15%.

On to `NS(=O)(=O)c1cccc(NC(=O)CSc2nc3ccccc3n2-c2ccccc2)c1`, for which the GFP signal change (wild-type ribosome) is -43.3% (active), the OD600 change is -4.95% and the RFP signal change was 0.431%.

Regarding `COCC(=O)N1CC(=O)N2[C@H](CO)[C@@H](c3ccc(C#CC4CCCCC4)cc3)[C@@H]2C1`, the GFP signal change (wild-type ribosome) was -1.52% (inactive), the OD600 change was -39.4% and the RFP signal change amounted to 13.9%.

`COC(=O)c1cc(C)sc1NC(=O)CC1Nc2ccccc2NC1=O` (stereo not drawn): the GFP signal change (wild-type ribosome) was -18.4% (active), the OD600 change is -7.76% and the RFP signal change is 12.5%.

Take `O=C(C[C@@H]1CC[C@H](NC(=O)C2CCC2)[C@@H](CO)O1)NC1CCCCC1`: the GFP signal change (wild-type ribosome) is 3% (inactive), the OD600 change worked out at 3.16% and the RFP signal change is -1.22%.

`CC(C)NC(=O)N(C)C[C@H]1Oc2ncc(C#CC3(O)CCCC3)cc2C(=O)N([C@H](C)CO)C[C@@H]1C`: the GFP signal change (wild-type ribosome) is 2.98% (inactive), the OD600 change was 9.89% and the RFP signal change was 0.31%.

Turning to `CC[C@H]1OC(=O)[C@H](C)[C@@H](O[C@H]2C[C@@](C)(OC)[C@@H](O)[C@H](C)O2)[C@H](C)[C@@H](O[C@@H]2O[C@H](C)C[C@H](N(C)C)[C@H]2O)[C@](C)(O)C[C@@H](C)[C@@H]2N[C@@H](COCCOC)O[C@H]([C@H]2C)[C@]1(C)O`, the GFP signal change (wild-type ribosome) is -22.6% (active), the OD600 change was determined as -9.78% and the RFP signal change was found to be 5.64%.

For `COc1ccc2c3c([nH]c2c1)[C@H](CO)N(C(=O)C1CCC1)CC31CCN(Cc2cccc(F)c2)CC1`, the GFP signal change (wild-type ribosome) was -1.74% (inactive), the OD600 change is -5.93% and the RFP signal change worked out at 3.15%.

As for `CCC(O)C1CCN(Cc2cn(-c3ccc(OC)cc3)nc2-c2cccc(F)c2)CC1` (stereo not drawn), the GFP signal change (wild-type ribosome) is -12.5% (inactive), the OD600 change is -11% and the RFP signal change was 3.52%.

Values taken from PubChem BioAssay AID720706 (Broad Institute, 2013).
